Assay [1] in a line: inhibitors of Cryptococcus chitosan production, flow cytometry, Cibacron Brilliant Red staining (AID 1347148).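 Also: compound exposure lasted three days at 37 degrees C.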 The following applies: Cryptococcus neoformans chitosan, stronger effect = lower value; at 10 µM unless noted. In general terms: A flow cytometer gives signals particle by particle.
A short description of assay [2]: modifiers of HSF1 nuclear foci, imaging, Selleck Cancer Library (AID 1347162; in the data active = plate-normalised HSF1 focus index below about 0.46). The following applies: human cells, at 10 µM; SSMD: measured here: HSF1 foci SSMD mean; cell count: measured here: cell number; plate-normalised HSF1 focus index: stronger effect = lower value.
A short description of assay [3]: hESC survival regulators, cell-based (AID 493140).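 Also: cells exposed to compounds for four days before counting.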 The following applies: human embryonic stem cell survival screen; stronger effect = higher value.
Assay [4] is described as follows: polyglutamine-triggered caspase-3 activation inhibitors, cell-based (AID 1583). The following applies: polyglutamine-induced caspase-3 activation, cell assay; stronger effect = higher value;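 tested at 10 µM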.
The nature of assay [5]: suppressors of polyQ aggregation in yeast, 75Q-TubU reporter (AID 1593). The following applies: Yeast 75Q polyglutamine aggregation reporter.
Assay [6] is described as follows: rescue of polyQ-huntingtin neuronal dysfunction in worms, whole organism, C. elegans mechanosensory neurons, N-terminal huntingtin (AID 1599). The following applies: touch response, stronger effect = higher value.
Assay [7] in a line: inhibitors of mitochondrial cytochrome c release, biochemical, purified mitochondria (AID 1603).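 Also: mouse liver mitochondria challenged with calcium chloride; signal normalized to the plate average as 100%.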 The following applies: stronger effect = lower value.
A short description of assay [8]: inhibitors of polyQ protein aggregation (AID 1604). The following applies: polyglutamine-induced protein aggregation inhibition assay; stronger effect = higher value; tested at 2.5 µM.
Assay [9] is described as follows: enhancers of glutamate uptake in motor neurons, MN-1 cell line (AID 1612).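 Also: tested at 1 µM final; 0% = mean of DMSO vehicle wells on each plate; positive means more glutamate uptake than control and negative means less.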 The following applies: MN-1 motor neuron cells, stronger effect = higher value.
A short description of assay [10]: suppressors of polyglutamine aggregation in yeast, 75Q-TubH (AID 1616). The following applies: S. cerevisiae 75Q-TubH polyglutamine aggregation suppression; stronger effect = higher value.

SMILES strings stand for the structures. For some of these results: Results with a measured potency or affinity are listed apart. Activity calls are given as the source filed them. Unless noted, no rule for the calls is given here.

As for `C=CCNC1=C2C[C@H](C)C[C@@H](OC)[C@@H](O)[C@H](C)/C=C(\C)[C@@H](OC(N)=O)[C@H](OC)/C=C\C=C(/C)C(=O)NC(=CC1=O)C2=O`, the fold fluorescence in assay [1] is 7.27 [at 85.4 µM] (inactive).

Regarding `COC(=O)[C@H](CCCN=C(N)N)NS(=O)(=O)c1ccc(C)cc1`, in [2], the SSMD worked out at 1.44, the cell count was found to be 7120 and the plate-normalised HSF1 focus index was 1.08 (inactive). For `CO[C@H]1C[C@@H]2CC[C@@H](C)[C@@](O)(O2)C(=O)C(=O)N2CCCC[C@H]2C(=O)O[C@H]([C@@H](C)C[C@@H]2CC[C@@H](OCCO)[C@H](OC)C2)CC(=O)[C@H](C)/C=C(\C)[C@@H](O)[C@@H](OC)C(=O)[C@H](C)C[C@H](C)/C=C/C=C/C=C/1C` the same measures were 2.84, 6750 and 1.15 (inactive). Regarding `CCCCCCCCCCCCCCC[C@H](O)[C@@H](CO)NC(C)=O`, in assay [1], the fold fluorescence is 4.64 (inactive). Same read-out and setting: in the case of `C1CCC[C@H]2CCCN3CC[C@@H](CCCCCC[C@@H]4CCCN5CC[C@@H](CC1)O[C@@H]45)O[C@@H]23` it was 6.06 [at 11.2 µM] (inactive). `COc1ccc(Cc2nn3c([C@@H](CCCc4ccccc4)[C@@H](C)O)nc(C)c3c(=O)[nH]2)cc1OC`: in assay [2], the SSMD came to 2.11, the cell count amounted to 7160 and the plate-normalised HSF1 focus index was 1.12 (inactive). For `O=C(O)c1ccc(-c2c3nc(c(-c4ccc(C(=O)O)cc4)c4ccc([n-]4)c(-c4ccc(C(=O)O)cc4)c4nc(c(-c5ccc(C(=O)O)cc5)c5ccc2[n-]5)C=C4)C=C3)cc1.[Mn+3]`, the fold fluorescence in assay [1] was 4.93 [at 57 µM] (inactive). The same measure, in the same setting: the figure for `CCCCCCCCCCCCCCCC(=O)OC[C@@H](COP(=O)(O)O)OC(=O)CCCCCCCCCCCCCCC` is 3.86 (inactive).

With `COc1cc(C(=O)NC(=S)Nc2cccc(NC(=O)c3ccccc3)c2)cc(OC)c1OC`, in assay [2], the SSMD is 4.07, the cell count came to 6830 and the plate-normalised HSF1 focus index was 1.24 (inactive). With `CN(CCc1ccc(Cl)c(Cl)c1)C[C@H](O)COc1ccc(NS(C)(=O)=O)cc1`, the fold fluorescence in [1] was 3.81 [at 111.8 µM] (inactive). Regarding `CCCCC/C=C\C=C\[C@@H](O)CCCCCCCC(=O)O`, in assay [3], the survival is 108 (inactive). The fold fluorescence in assay [1] was 5.71 [at 1 µM] (inactive). For the compound `COc1c/c(=C2/C=c3ccccc3=N2)[nH]/c1=C\c1[nH]c(C)cc1C`, in [2], the SSMD is -6.15, the cell count turned out to be 7490 and the plate-normalised HSF1 focus index is 0.614 (inactive). As for `C=C(C)[C@H]1CC[C@@]2(C(=O)O)CC[C@@]3(C)[C@@H](CC[C@H]4[C@]5(C)CC[C@@H](O)C(C)(C)[C@H]5CC[C@@]43C)[C@H]12`, the fold fluorescence in assay [1] is 3.34 [at 109.5 µM] (inactive). Turning to `OC[C@H]1O[C@@H](n2cnc3c2NC=NC[C@H]3O)CC1O` (some centres undefined), in [2], the SSMD turned out to be 3.2, the cell count is 7070 and the plate-normalised HSF1 focus index was 1.17 (inactive). In the case of `CN(C)C[C@H](O)Cn1c2ccc(Br)cc2c2cc(Br)ccc21`, the fold fluorescence in assay [1] is 6.53 [at 117.3 µM] (inactive). By inhibition is commonly meant the relative decrease from the control value, in per cent. `C=C1C(=O)O[C@@H]2C3OC3(C)CC/C=C(\C)CC[C@@H]12` (some centres undefined) displayed an inhibition in assay [4] of 14.3%. For the same compound, the score in assay [5] worked out at 0.94. This compound also returned a rescue above control in assay [6] of 8.2. Further, the cytochrome c release ratio in assay [7] is 0.54. Moreover, the inhibition of aggregation in [8] worked out at 93.6%. Further, in assay [9], the glutamate uptake change is -11%. Also, the aggregation suppression score in assay [10] stood at 0.572. In addition, the fold fluorescence in assay [1] was 11.6 [at 201.4 µM] (inactive).

As to `CCCCC[C@@H](O)/C=C/[C@H]1[C@@H]2C/C(=C/CCCC(=O)O)C[C@@H]2C[C@@H]1O`, the fold fluorescence in assay [1] was 4.8 (inactive). On the same count and under the same terms, the figure for `CC(C)COC[C@H](CN(Cc1ccccc1)c1ccccc1)N1CCCC1` is 8.48 [at 136.4 µM] (inactive).

For `COc1cc2c3cc1Oc1c(OC)c(OC)cc4c1[C@H](Cc1ccc(OC(=O)c5ccc([N+](=O)[O-])cc5)c(c1)Oc1ccc(cc1)C[C@H]3N(C)CC2)N(C)CC4`, in [1], the fold fluorescence was 5.83 [at 66 µM] (inactive). The same measure, in the same setting: in the case of `COc1ccc(CC(N)C(=O)N[C@@H]2[C@H](O)[C@@H](n3cnc4c(N(C)C)ncnc43)O[C@H]2CO)cc1` (some centres undefined) it was 4.82 [at 106 µM] (inactive). The same measure, in the same setting: the figure for `CCCCCCCC/C=C\CCCCCCCC(=O)OC[C@H](O)COP(=O)(O)O` is 3.84 (inactive). On to `CC[C@@H](C(=O)[C@@H](C)[C@@H](O)[C@H](C)[C@@H]1O[C@@H]([C@@H](CC)C(=O)O)CC[C@@H]1C)[C@H]1O[C@]2(C=C[C@@H](O)[C@]3(CC[C@@](C)([C@H]4CC[C@](O)(CC)[C@H](C)O4)O3)O2)[C@H](C)C[C@@H]1C`, for which, in assay [2], the SSMD amounted to 4.08, the cell count came to 7580 and the plate-normalised HSF1 focus index is 1.26 (inactive). For `C[S@](=O)c1ccc(-c2nc(-c3ccc(F)cc3)c(-c3ccncc3)[nH]2)cc1`, the fold fluorescence in assay [1] is 8.78 [at 132.5 µM] (inactive). Same read-out and setting: in the case of `CC(C)[C@@H](O)CC[C@H](C)[C@@H]1CC[C@@H]2[C@H]3CC=C4C[C@H](O)CC[C@@]4(C)[C@@H]3CC[C@]21C` it was 4.41 [at 124.2 µM] (inactive). With `Nc1ncnc2c1c(I)cn2C1OC(CO)C(O)C1O` (centres undefined), the survival in assay [3] is 7.5 (inactive). Further, the fold fluorescence in assay [1] is 3.83 [at 127.5 µM] (inactive). Turning to `C=C1/C(=C\C=C2/CCC[C@]3(C)[C@@H]2CC[C@H]3[C@@H](C)CCCC(C)(C)O)C[C@H](O)C[C@H]1O`, in assay [1], the fold fluorescence was 7.1 (inactive).

The values are drawn from PubChem BioAssay.
